Compounds with a hit are over-represented: about 4% of the library has one in this group of screens.
Mdm2 MdmX PPI = human Mdm2/MdmX binding inhibition. 330,000 compounds, 3% hits. inhibition, % at 8 µM. SaOS-2 split-luciferase Mdm2/MdmX complementation, luminescence;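 active = inhibition of at least 50% at 8 µM in the primary screen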
Jurkat NFkB inh = lowers PMA/ionomycin-induced NF-kB signal in Jurkat cells. PMA/ionomycin-induced NF-kB luciferase reporter, luminescence. inhibition, % at 4 µM. 330,000 compounds, 0.53% hits; in the data active = inhibition above about 50%
Beta cell apopt = beta cell apoptosis inhibition; AID 435005; protection from apoptosis, % (no concentration beside the values); INS-1E cytokine-induced death, ATP luminescence, 48 h; percent of positive-control rescue, neutral wells zero; 300,000 compounds, 0.8% hits;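 active = Every replicate reaches about 75%, or at least half do and their mean reaches it too, limit read from the data; inconclusive = At least half of replicates reach the limit but their mean does not; inactive = Under half of replicates reach the limit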;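 also: 0% = cytokine-treated negative control wells and 100% = positive control rescue; higher means more ATP so stronger rescue from cytokine killing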
Gli-Sufu antag = Gli-Sufu pathway antagonism. Sufu-KO-LIGHT fibroblasts, Gli luciferase reporter luminescence. inhibition, % at 5 µM. 340,000 compounds, 0.74% hits. AID 588413;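 active = inhibition above about 55%, limit read from the data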;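 also: 0% = DMSO-treated cells and 100% = wells with medium but no cells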
697 NFkB inh = inhibitors of the PMA/ionomycin-induced NF-kB reporter in 697 B cells; 697 B-cell NF-kB luciferase reporter, 16 h; inhibition, % at 4 µM; 330,000 compounds, 0.33% hits; AID 435022; in the data active = inhibition above about 35%
Mdm2 MdmX conf = human Mdm2/MdmX binding inhibition, confirmed. shares compounds with Mdm2 MdmX PPI. luminescent assay. inhibition, % at 8 µM. 10,000 compounds, 55% hits; in the data active = inhibition above about 40%
FLuc counter = counter-screen for Mdm2/MdmX inhibitors: full-length luciferase; shares compounds with Mdm2 MdmX PPI; AID 504607; 6,200 compounds, 77% hits; inhibition, % at 8 µM; SaOS-2 full-length luciferase counterscreen, luminescence;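 active = mean inhibition at 8 µM reaching about 37%, which flags the compound as non-specific, limit read from the data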;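 also: p53-null SaOS-2 cells with luciferase driven by a doxycycline-inducible promoter; compound on cells about two nights before reading with doxycycline added after day one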
Active calls of the source: *; u = inconclusive; x = no result shown.

SMILES	Mdm2 MdmX PPI	Jurkat NFkB inh	Beta cell apopt	Gli-Sufu antag	697 NFkB inh	Mdm2 MdmX conf	FLuc counter
CC[C@H]1OC(=O)[C@H](C)[C@@H](O[C@H]2C[C@@](C)(OC)[C@@H](O)[C@H](C)O2)[C@H](C)[C@@H](O[C@@H]2O[C@H](C)C[C@H](N(C)C)[C@H]2O)[C@](C)(O)C[C@@H](C)C(=NOCOCCOC)[C@H](C)[C@@H](O)[C@]1(C)O	30	5	-8	11	0	x	x
CCn1ncc(CN2CCCC(C(=O)Nc3cccc(-c4cc5ccccc5[nH]4)c3)C2)c1C (centres undefined)	59*	3	-2	26	-4	12	x
COc1ccccc1-c1oc2ccccc2c1C#CC1(O)CCCCC1	2	-13	-6	28	11	x	x
CCOC(=O)c1c(C)[nH]c(C(=O)OCC(=O)Nc2cc(C)c(Cl)cc2OC)c1C	54*	-3	10	8	-7	19	x
CC(C)(C)c1ccc(NC(=O)NC2CCCc3ccccc32)cc1 (centres undefined)	70*	24	21	-12	-22	53*	70*
O=C(COc1ccc(Cl)cc1)NNC(=O)c1ccc2c(=O)n3c(nc2c1)CCC3	-1	11	2	-11	13	x	x
COc1ccc(-c2csc3nc(-c4ccc(C)cc4)oc(=O)c23)cc1OC	92*	-7	17	-18	-9	21	x
C=CC[C@H](CC(=O)N(CCO)Cc1ccccc1)C(=O)N[C@H](COC(=O)[C@@H](CC=C)Cc1ccc(F)cc1)Cc1c[nH]c2ccccc12	86*	-8	1	20	4	38	71*
COc1ccc(-c2cc3c(=O)n(CC(=O)NCc4cccnc4)ncn3n2)cc1	0	-44	-6	-83	-51	x	x
Cc1c2ccccc2c(C)c2c1ccc1ccccc12	79*	-2	-6	-15	-41	40*	98*
COc1ccccc1NS(=O)(=O)c1cccc(C(=O)NCc2ccncc2)c1	16	1	3	2	12	x	x
CCOCCCNCc1ccc(OC)c(OC)c1	28	5	4	5	7	x	x
O=C(CCCN1C(=O)/C(=C\c2ccco2)SC1=S)Nc1ccc2ccccc2c1	60*	10	-8	-2	-17	35	98*
O=C(CCN1C(=O)/C(=C/c2ccc(Cl)cc2)SC1=S)Nc1ccc(C(=O)O)cc1	6	-4	-4	-4	24	x	x
CCCc1cc(=O)n2[nH]cc(-c3ccc(Cl)cc3)c2n1	55*	-3	80*	8	-8	53*	18
O=C(O)CCCCCN1C(=O)/C(=C\c2cn(-c3ccccc3)nc2-c2cccs2)SC1=S	51*	11	1	5	13	29	x
Cc1nn2c(nc(N3CCOCC3)c3ccccc32)c1C=C(C#N)C#N	-11	-9	-5	-1	-5	x	x
Cc1ccc(NNC(=O)c2ccno2)cc1C	24	14	6	-7	12	x	x
Cc1cccn2c(=O)c3cc(S(=O)(=O)c4ccccc4)c(=N)n(Cc4ccco4)c3nc12	27	1	-8	-8	-15	x	x
O=S(=O)(c1ccc(Br)cc1)c1cnc2ccccc2n1	50*	23	-5	5	14	14	x
CC(=O)NC(C)c1cc(F)c2cccnc2c1O (centres undefined)	22	6	-8	-23	13	x	x
O=C(Nc1ccc(Br)cc1)c1cccc(OC(=S)N2CCOCC2)c1	15	-1	7	15	-16	x	x
CCOc1ccc(C(=O)NC(=S)Nc2ncccc2C)cc1[N+](=O)[O-]	78*	-3	2	-6	11	8	x
COCCCNC(=O)C[C@H]1C[C@H](C(=O)N2CCCCC2)[C@@]2(CCc3ccccc3)c3[nH]c4ccc(Cl)cc4c3CCN2C1=O	32	x	x	12	3	x	x
CC(Oc1ccc(F)cc1)C(=O)Nc1nc(-c2ccccn2)cs1 (centres undefined)	77*	9	20	7	8	84*	36
SMILES	Mdm2 MdmX PPI	Jurkat NFkB inh	Beta cell apopt	Gli-Sufu antag	697 NFkB inh	Mdm2 MdmX conf	FLuc counter
COc1cc(/C=N/NC(=O)C(=O)NCc2ccco2)cc(Cl)c1O	-3	10	7	3	8	x	x
O=C1c2cccc3c([N+](=O)[O-])ccc(c23)C(=O)N1c1ccccn1	96*	34	x	7	-106	63*	15
CCN1C(=O)/C(=C/c2nc3ccccc3c(=O)n2-c2ccccc2)c2ccccc21	83*	-9	23	15	-22	49*	57*
COc1ccc(NS(=O)(=O)c2cccc(C(=O)NN=C(C)c3ccco3)c2)cc1	-5	3	2	6	6	x	x
CCCCCCCCCCOC(=O)Cn1c(COc2ccc(OC)cc2)[n+](C)c2ccccc21	85*	41	114*	76*	-6	76*	21
NNc1nc2sc3c(c2c(=O)n1C1CCCCC1)CCN(Cc1ccccc1)C3	55*	-7	-7	7	-23	8	x
COC(=O)c1c(N)sc(C(=O)NCCc2ccccc2)c1C	65*	-18	8	-29	-103	59*	73*
Cc1nc(Nc2ccncc2)c2oc3ccccc3c2n1	73*	-53	47	11	18	55*	47*
Cc1ccc(-c2cc(C(=O)N3CCN(c4ccccc4O)CC3)c3ccccc3n2)o1	5	-28	9	-31	-46	x	x
O=C(NCc1cccnc1)c1c(O)c2cccc3c2n(c1=O)CCC3	71*	8	-7	-3	-14	45*	31
Cc1cccc(NC(=O)c2sc(C)nc2C)c1	-12	-37	0	-30	-3	x	x
O=C1c2ccc3c4c(ccc(c24)C(=O)N1c1ccc(O)cc1)C(=O)N(c1ccc(O)cc1)C3=O	63*	17	68	-4	-10	17	x
COc1cc2[nH]c(=O)n(CCCCCC(=O)N3CC=C(c4ccccc4)CC3)c(=O)c2cc1OC	59*	11	-6	16	-14	30	x
CC1CCCC(C)N1C(=O)COC(=O)c1cc(=O)[nH]c2ccccc12 (centres undefined)	9	-14	0	0	-21	x	x
CC(C)(C)C(=O)C1=C(O)C(=O)N(c2ccccc2)C1c1ccccc1 (centres undefined)	21	5	0	11	16	x	x
Cc1nc(SCC(=O)Nc2ccc(CN3CCCC3)cc2)c2c(C)c(C)sc2n1	84*	-4	16	36	-17	37	64*
CC(C)(C)c1ccc(OCCCC(=O)NNC(=O)c2ccccc2O)cc1	58*	3	x	-23	-63	66*	45*
CC(C)(C)OC(=O)N1CCC(NC(=O)c2[nH]cnc2C(=O)Nc2ccc(Cl)cc2)CC1	52*	17	-8	13	-12	53*	53*
CCOc1cc(/C=N/O)ccc1OCc1ccc([N+](=O)[O-])cc1	-23	16	2	-10	-5	x	x
CCN=C(NCC)SC1CC(=O)N(CCc2ccccc2)C1=O (centres undefined)	0	-16	-6	-1	2	x	x

Screening data (PubChem)
